Screening results: PubChem, several laboratories
Mdm2 MdmX PPI: inhibitors of human Mdm2-MdmX association, primary screen, cell-based, luminescence, split luciferase, SaOS-2, uHTS | SaOS-2 split-luciferase Mdm2/MdmX complementation | Protein Mdm4 (Homo sapiens) + E3 ubiquitin-protein ligase Mdm2 (Homo sapiens), … | inhibition, % at 8 µM | actives 3% (n = 330,000) | AID 485346, 2010;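 active = inhibition of at least 50% at 8 µM in the primary screen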
Target sequence (O15151 whole entry, looked up): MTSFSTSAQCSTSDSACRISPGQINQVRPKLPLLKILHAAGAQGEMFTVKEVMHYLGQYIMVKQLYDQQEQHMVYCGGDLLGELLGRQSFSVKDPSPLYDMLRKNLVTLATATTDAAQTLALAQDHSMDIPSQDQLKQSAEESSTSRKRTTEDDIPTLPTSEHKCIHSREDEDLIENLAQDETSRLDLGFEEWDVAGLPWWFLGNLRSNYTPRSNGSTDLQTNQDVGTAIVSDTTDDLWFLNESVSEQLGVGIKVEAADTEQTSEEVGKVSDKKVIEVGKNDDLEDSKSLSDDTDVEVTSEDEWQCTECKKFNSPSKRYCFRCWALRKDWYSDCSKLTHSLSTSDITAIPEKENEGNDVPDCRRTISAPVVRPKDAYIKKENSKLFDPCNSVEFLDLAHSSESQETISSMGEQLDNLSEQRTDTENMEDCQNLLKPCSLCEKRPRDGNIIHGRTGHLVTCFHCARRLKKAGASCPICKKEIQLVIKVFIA
Target sequence (Q00987 whole entry, looked up): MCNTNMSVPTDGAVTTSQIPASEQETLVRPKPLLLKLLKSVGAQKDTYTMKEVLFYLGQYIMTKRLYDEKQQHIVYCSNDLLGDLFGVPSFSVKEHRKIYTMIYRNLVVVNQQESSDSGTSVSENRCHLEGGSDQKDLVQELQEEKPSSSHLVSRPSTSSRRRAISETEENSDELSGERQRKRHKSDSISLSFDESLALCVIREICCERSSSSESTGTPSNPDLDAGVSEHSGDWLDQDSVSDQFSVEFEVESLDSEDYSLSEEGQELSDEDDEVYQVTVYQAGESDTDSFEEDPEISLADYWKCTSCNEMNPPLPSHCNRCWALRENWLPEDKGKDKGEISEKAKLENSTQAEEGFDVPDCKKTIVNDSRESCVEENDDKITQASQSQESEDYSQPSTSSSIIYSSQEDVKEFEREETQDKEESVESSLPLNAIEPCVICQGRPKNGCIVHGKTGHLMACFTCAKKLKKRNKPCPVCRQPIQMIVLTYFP
Beta apoptosis: inhibitors of cytokine-induced beta cell apoptosis, primary screen, luminescence; INS-1E cytokine-induced death, ATP luminescence, 48 h; percent of positive-control rescue, neutral wells zero; protection from apoptosis, % (no concentration beside the values); AID 435005, 2010; actives 0.8% (n = 300,000);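 active = Every replicate reaches about 75%, or at least half do and their mean reaches it too, limit read from the data; inconclusive = At least half of replicates reach the limit but their mean does not; inactive = Under half of replicates reach the limit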;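 note: 0% = cytokine-treated negative control wells and 100% = positive control rescue; higher means more ATP so stronger rescue from cytokine killing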
Bfl-1 A1 inh: caspase 3/7 activation in MEF A1-2A-BIM cells, primary screen, A1 inhibitor project, cell-based, luminescence, HTS; caspase activation, % (no concentration beside the values); AID 2462, 2010; Caspase-Glo 3/7 luminescence, 3 h; percent of clofoctol response, vehicle zero; actives 0.066% (n = 330,000);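 active = over half of replicate activation scores above 10%, or exactly half above 10 with the replicate mean above 10; inconclusive = replicate mean below 10 yet half the replicates above 10; inactive = over half of replicates below 10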
CSC inhib: cancer stem cell viability inhibitors, primary screen, luminescence; cancer stem cell-like cells viability; inhibition, % at 7.5 µM; actives 1.1% (n = 300,000); AID 2717, 2010; in the data active = inhibition above about 75%; inconclusive = no clear call, values can overlap the other calls; tested in HMLE shEcad cells
aSyn UTR inh: MLPCN primary screen, SNCA 5' untranslated region. alpha-synuclein 5'UTR reporter, inhibitor activity. inhibition, % (tested at 7.5 µM). actives 0.82% (n = 300,000). AID 1813, 2009; in the data active = inhibition above about 60%; inconclusive = no clear call, values can overlap the other calls;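 note: H4 neuroglioblastoma cells stably carrying SNCA 5'UTR luciferase fusion; 0% = DMSO wells and 100% = positive control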
Active calls of the source: *. Only some compounds are listed: those with a hit (about 4.1% of all), similar ones and a draw of the others.

C/C(=N/NC(=O)c1cccs1)c1c(C)[nH]n(-c2nc3ccccc3s2)c1=O was read as Mdm2 MdmX PPI 3, Beta apoptosis 79*, Bfl-1 A1 inh -6, CSC inhib 59 and aSyn UTR inh -10.
O=C(Nc1cccc(Br)c1)c1cccc(OC(=S)N2CCOCC2)c1 was read as Mdm2 MdmX PPI 25, Bfl-1 A1 inh 1, CSC inhib 0 and aSyn UTR inh -14.
O=C(c1cnc2ccc3ccccc3c2c1)c1cc(F)ccc1O was read as Mdm2 MdmX PPI 40, Beta apoptosis -4, Bfl-1 A1 inh -1, CSC inhib 84* and aSyn UTR inh 11.
Screening S=c1[nH]nc(C2CCCCC2)n1/N=C/C(Cl)=C\c1ccccc1 returned Mdm2 MdmX PPI 43, Beta apoptosis -8, Bfl-1 A1 inh -1, CSC inhib 109* and aSyn UTR inh -75.
`Cc1ccc(S(=O)(=O)Nc2cc(Cl)c(O)c3ncccc23)cc1` gave Mdm2 MdmX PPI 40, Beta apoptosis 110*, Bfl-1 A1 inh 0, CSC inhib 29 and aSyn UTR inh 77*.
Screening CCCCCCOc1ccc(OC(=O)c2ccncc2)cc1 returned Mdm2 MdmX PPI 22, Beta apoptosis 4, Bfl-1 A1 inh 0, CSC inhib 95* and aSyn UTR inh -38.
CC1(C2CC2)NC(=O)N(CC(=O)N2CCN(c3ccccc3)CC2)C1=O (stereo not drawn) was read as Mdm2 MdmX PPI 0, Beta apoptosis -2, Bfl-1 A1 inh -1 and CSC inhib -19.
Screening CC(C)n1cnc2c(NCc3ccccc3)cc(Cc3ccc(F)cc3)cc21 returned Mdm2 MdmX PPI 0, Beta apoptosis 11, Bfl-1 A1 inh 0 and CSC inhib 129*.
Screening Cc1ccoc1C(=O)Nc1ccc(CC(=O)O)cc1 returned Mdm2 MdmX PPI -2, Beta apoptosis 9, Bfl-1 A1 inh -4, CSC inhib 0 and aSyn UTR inh 84*.
Screening O=C(c1cc(-c2ccc3c(c2)OCO3)on1)N1CCN(c2ccccc2)CC1 returned Mdm2 MdmX PPI -13, Beta apoptosis -3, Bfl-1 A1 inh -2, CSC inhib 44 and aSyn UTR inh -245.
CC(=O)OCCc1c2ccccc2c(CCCN(C)C)c2ccccc12 was read as Mdm2 MdmX PPI 2, Bfl-1 A1 inh -1, CSC inhib -6 and aSyn UTR inh 103*.
`Cc1nc2ccc(NC(=O)c3ccc(C)c(S(=O)(=O)N4CCOCC4)c3)cc2s1` gave Mdm2 MdmX PPI 27, Beta apoptosis 11 and Bfl-1 A1 inh -1.
`O=C(c1ccccc1)c1c[nH]c(C(=O)NNc2ccccc2)c1` gave Mdm2 MdmX PPI 28, Beta apoptosis 12, Bfl-1 A1 inh 0, CSC inhib 97* and aSyn UTR inh 22.
`O=C(c1ccccc1)c1c[nH]c2ccccc12` gave Beta apoptosis 2, Bfl-1 A1 inh -2, CSC inhib -3 and aSyn UTR inh -51.
For CS(=O)(=O)c1ccc(C(=O)OCC(=O)NC23CC4CC(CC(C4)C2)C3)cc1[N+](=O)[O-] the results were Mdm2 MdmX PPI 49, Beta apoptosis -44, Bfl-1 A1 inh 0, CSC inhib 155* and aSyn UTR inh 1.
`O=C(NCc1cccnc1)c1cc(-c2ccco2)on1` gave Mdm2 MdmX PPI 4, Beta apoptosis 101*, Bfl-1 A1 inh 0, CSC inhib -9 and aSyn UTR inh -72.
Nc1cc(Cl)ccc1C(=O)OCC(=O)NCC1CCCO1 (stereo not drawn) was read as Mdm2 MdmX PPI 1, Beta apoptosis 1, Bfl-1 A1 inh -1 and CSC inhib -4.
CC(CCc1ccccc1)NC(=O)CNC(=O)c1ccccc1Br (stereo not drawn) was read as Mdm2 MdmX PPI 0, Beta apoptosis -6, Bfl-1 A1 inh 0, CSC inhib -12 and aSyn UTR inh -14.
Cc1cc(-n2c(C)cc(C(=O)CN3C(=O)C(=O)N(C)C3=O)c2C)no1 was read as Mdm2 MdmX PPI -12, Beta apoptosis -4, Bfl-1 A1 inh 1 and CSC inhib -3.
Screening CC[C@]12c3[nH]c4ccc(Cl)cc4c3CCN1C(=O)[C@@H](CC(=O)NCc1ccc(OC)c(OC)c1)C[C@@H]2C(=O)N1CCN(C(=O)C2CC2)CC1 returned Mdm2 MdmX PPI 13.
For COC(=O)C1(C)CCC(C(=O)Nc2ccccc2)C1(C)C (stereo not drawn) the results were Mdm2 MdmX PPI 13, Beta apoptosis 6, Bfl-1 A1 inh 0, CSC inhib -14 and aSyn UTR inh 62*.
O=C(CN1CCCCCC1)Nc1ccccc1Oc1ccccc1 was read as Mdm2 MdmX PPI 18, Beta apoptosis 2, Bfl-1 A1 inh 0, CSC inhib 80* and aSyn UTR inh 17.
For COc1ccc(S(=O)(=O)N2CCN(C(=O)Nc3ccccc3OC)CC2)cc1 the results were Mdm2 MdmX PPI 2, Bfl-1 A1 inh 2, CSC inhib 21 and aSyn UTR inh -20.
Cc1c(Br)c(O)c(Br)c(O)c1/C=N/n1c(-c2ccccc2)n[nH]c1=S was read as Mdm2 MdmX PPI 16, Beta apoptosis -3, Bfl-1 A1 inh -1, CSC inhib 37 and aSyn UTR inh 62*.
COc1ccc2c(c1)C(C)=CC(C)(C)N2S(=O)(=O)c1ccc(Br)cc1 was read as Beta apoptosis 39, Bfl-1 A1 inh 0, CSC inhib -9 and aSyn UTR inh -86.
`COC(=O)COc1cc(Br)c(/C=C2/SC(=O)N(CC(=O)N3CCCC3)C2=O)cc1OC` gave Mdm2 MdmX PPI 25, Beta apoptosis -1, Bfl-1 A1 inh 0, CSC inhib -7 and aSyn UTR inh -1.
For CC(C)(C)c1ccc2c(c1)OC(C(=O)N/N=C\c1ccc[nH]1)CO2 (stereo not drawn) the results were Mdm2 MdmX PPI 17, Beta apoptosis 70, Bfl-1 A1 inh 24*, CSC inhib 119* and aSyn UTR inh 5.
`CN(C(=O)CN1C(=O)NC(c2ccccc2)(c2ccccc2)C1=O)C1CCS(=O)(=O)C1` (stereo not drawn) gave Mdm2 MdmX PPI -10, Beta apoptosis 0, Bfl-1 A1 inh 0 and CSC inhib -12.
Screening CC(=O)n1c2c(c3ccccc31)OC(N)=C(C#N)C2c1cccc(Cl)c1Cl (stereo not drawn) returned Mdm2 MdmX PPI 37, Beta apoptosis 15, Bfl-1 A1 inh 0, CSC inhib 76* and aSyn UTR inh -42.
`Cc1sc2ncnc(N3CCN(CCOc4ccc(Cl)cc4)CC3)c2c1C` gave Mdm2 MdmX PPI 7, Beta apoptosis 103*, Bfl-1 A1 inh 0, CSC inhib 83* and aSyn UTR inh -40.
`O=C(CCc1ccc(Oc2cc([N+](=O)[O-])cc([N+](=O)[O-])c2)cc1)N1CCCCCC1` gave Mdm2 MdmX PPI -6, Beta apoptosis 10, Bfl-1 A1 inh 0, CSC inhib 96* and aSyn UTR inh -15.
For O=C(/C=C/c1ccco1)Oc1cc(Br)cc(/C=N/NC(=O)c2ccccc2O)c1 the results were Beta apoptosis 1, Bfl-1 A1 inh -3, CSC inhib 9 and aSyn UTR inh 96*.
